{
  "source": "the supplement of paper PMC8540655",
  "system": "Aedes aegypti larvae",
  "test": "larval motility relative to same well at 0 h (fraction); higher = more motile (less active compound), active = 0.4 or less",
  "conditions": "10 µM",
  "procedure,_shortened": "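Aedes aegypti larvae were hatched at 25 °C in pond salt solution with yeast, collected after 18–24 h, and dispensed at about 10 per well (100 µL) in 96-well plates. Compounds were tested at 10 µM in 1% v/v DMSO, and each plate carried solvent and larvicide control wells. INVAPP movies of 200 frames at 100 ms intervals were recorded at 0, 2 and 24 h, and each value is the median of three independent larval batches. Relative motility is each well's score divided by that same well's starting score.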",
  "note": "Unmarked numbers belong to inactive results.",
  "data": [
    {"molecule": "O=C(O)/C=C/C=C/c1cccc(Oc2cc(Cl)cc(Cl)c2)c1", "values": [
      {"measurement": "larval motility", "setting": "2 h", "value": 1.55},
      {"measurement": "larval motility", "setting": "24 h", "value": 0.995}
    ]},
    {"molecule": "OB1OCc2cc(Cl)ccc21", "values": [
      {"measurement": "larval motility", "setting": "2 h", "value": 0.664},
      {"measurement": "larval motility", "setting": "24 h", "value": 1.04}
    ]},
    {"molecule": "COC1CC2CCC(C)C(O)(O2)C(=O)C(=O)N2CCCCC2C(=O)OC(C(C)CC2CCC(OCCO)C(OC)C2)CC(=O)C(C)/C=C(\\C)C(O)C(OC)C(=O)C(C)CC(C)/C=C/C=C/C=C/1C", "note": "(centres undefined)", "values": [
      {"measurement": "larval motility", "setting": "2 h", "value": 0.921},
      {"measurement": "larval motility", "setting": "24 h", "value": 1.02}
    ]},
    {"molecule": "Cc1cc(C)n(O)c(=O)c1", "values": [
      {"measurement": "larval motility", "setting": "2 h", "value": 0.846},
      {"measurement": "larval motility", "setting": "24 h", "value": 0.863}
    ]},
    {"molecule": "C=CCc1cc(Cc2cnc(N)nc2N)cc(OC)c1O", "values": [
      {"measurement": "larval motility", "setting": "2 h", "value": 1.05},
      {"measurement": "larval motility", "setting": "24 h", "value": 1.18}
    ]},
    {"molecule": "CCCCCCCc1[nH]c2ccccc2c(=O)c1O", "values": [
      {"measurement": "larval motility", "setting": "2 h", "value": 0.74},
      {"measurement": "larval motility", "setting": "24 h", "value": 0.565}
    ]},
    {"molecule": "CN(O)C(=O)c1cc2c(CN3CCC[C@H]3C(N)=O)cn(Cc3ccc(F)cc3)c2cn1", "values": [
      {"measurement": "larval motility", "setting": "2 h", "value": 0.668},
      {"measurement": "larval motility", "setting": "24 h", "value": 1.08}
    ]},
    {"molecule": "CCc1cc(CCCOc2c(C)cc(-c3noc(C(F)(F)F)n3)cc2C)on1", "values": [
      {"measurement": "larval motility", "setting": "2 h", "value": 0.695},
      {"measurement": "larval motility", "setting": "24 h", "value": 0.658}
    ]},
    {"molecule": "COc1cc(C)c2c(Oc3cccc(C(F)(F)F)c3)c(OC)cc(NC(C)CCCN)c2n1", "note": "(centres undefined)", "values": [
      {"measurement": "larval motility", "setting": "2 h", "value": 0.654},
      {"measurement": "larval motility", "setting": "24 h", "value": "0.385 (active)"}
    ]},
    {"molecule": "CC(C)c1ccc(COc2cccc(-c3cc(S(C)=O)c(C#N)c(=O)[nH]3)c2)cc1", "note": "(centres undefined)", "values": [
      {"measurement": "larval motility", "setting": "2 h", "value": 0.682},
      {"measurement": "larval motility", "setting": "24 h", "value": 0.447}
    ]},
    {"molecule": "NC(=O)c1cnc2ccc(S(=O)(=O)c3ccccc3)cc2c1Nc1ccc(O)cc1", "values": [
      {"measurement": "larval motility", "setting": "2 h", "value": 1.25},
      {"measurement": "larval motility", "setting": "24 h", "value": 1.01}
    ]},
    {"molecule": "CCc1c(OCC2CCC2)c2cc(F)ccc2[nH]c1=O", "values": [
      {"measurement": "larval motility", "setting": "2 h", "value": 1.07},
      {"measurement": "larval motility", "setting": "24 h", "value": 1.08}
    ]}
  ]
}
